± gives the standard deviation of the averaged measurements.
Legend:
Drosophila melanogaster [1] = experiment: olfactory response index (dipstick assay) (fraction of flies (RI; 1 aversion, 0.5 indifferent, 0 attraction)); higher = stronger aversion to the odorant; conditions: odorant concentration: 1% v/v, male
Drosophila melanogaster [2] = experiment: as above; conditions: odorant concentration: 1% v/v, female
[3] = genotype (tubulin-GAL4 x UAS-RNAi line; control = progenitor): A5
[4] = genotype (tubulin-GAL4 x UAS-RNAi line; control = progenitor): control
[5] = genotype (tubulin-GAL4 x UAS-RNAi line; control = progenitor): obp 18a
[6] = genotype (tubulin-GAL4 x UAS-RNAi line; control = progenitor): obp 22a
[7] = genotype (tubulin-GAL4 x UAS-RNAi line; control = progenitor): obp 28a
[8] = genotype (tubulin-GAL4 x UAS-RNAi line; control = progenitor): obp 56a
[9] = genotype (tubulin-GAL4 x UAS-RNAi line; control = progenitor): obp 56c
[10] = genotype (tubulin-GAL4 x UAS-RNAi line; control = progenitor): obp 56f
[11] = genotype (tubulin-GAL4 x UAS-RNAi line; control = progenitor): obp 57a
[12] = genotype (tubulin-GAL4 x UAS-RNAi line; control = progenitor): obp 57b
[13] = genotype (tubulin-GAL4 x UAS-RNAi line; control = progenitor): obp 58c
[14] = genotype (tubulin-GAL4 x UAS-RNAi line; control = progenitor): obp 59a
[15] = genotype (tubulin-GAL4 x UAS-RNAi line; control = progenitor): obp 83a
[16] = genotype (tubulin-GAL4 x UAS-RNAi line; control = progenitor): obp 83c
[17] = genotype (tubulin-GAL4 x UAS-RNAi line; control = progenitor): obp 93a
[18] = genotype (tubulin-GAL4 x UAS-RNAi line; control = progenitor): obp 99b
[19] = genotype (tubulin-GAL4 x UAS-RNAi line; control = progenitor): obp 56h

O=Cc1ccccc1 [benzaldehyde]
olfactory response index (Drosophila melanogaster [1]; [3]): 0.725 ± 0.049
olfactory response index (Drosophila melanogaster [1]; [4]): 0.83 ± 0.13
olfactory response index (Drosophila melanogaster [1]; [5]): 0.53 ± 0.1
olfactory response index (Drosophila melanogaster [1]; [6]): 0.467 ± 0.074
olfactory response index (Drosophila melanogaster [1]; [7]): 0.621 ± 0.14
olfactory response index (Drosophila melanogaster [1]; [8]): 0.418 ± 0.068
olfactory response index (Drosophila melanogaster [1]; [9]): 0.522 ± 0.14
olfactory response index (Drosophila melanogaster [1]; [10]): 0.656 ± 0.11
olfactory response index (Drosophila melanogaster [1]; [11]): 0.547 ± 0.17
olfactory response index (Drosophila melanogaster [1]; [12]): 0.636 ± 0.024
olfactory response index (Drosophila melanogaster [1]; [13]): 0.702 ± 0.035
olfactory response index (Drosophila melanogaster [1]; [14]): 0.739 ± 0.0092
olfactory response index (Drosophila melanogaster [1]; [15]): 0.591 ± 0.15
olfactory response index (Drosophila melanogaster [1]; [16]): 0.557 ± 0.023
olfactory response index (Drosophila melanogaster [1]; [17]): 0.537 ± 0.042
olfactory response index (Drosophila melanogaster [1]; [18]): 0.299 ± 0.13
olfactory response index (Drosophila melanogaster [1]; [19]): 0.555 ± 0.12
olfactory response index (Drosophila melanogaster [2]; [3]): 0.8108 ± 0.005
olfactory response index (Drosophila melanogaster [2]; [4]): 0.694 ± 0.053
olfactory response index (Drosophila melanogaster [2]; [5]): 0.534 ± 0.029
olfactory response index (Drosophila melanogaster [2]; [6]): 0.708 ± 0.24
olfactory response index (Drosophila melanogaster [2]; [7]): 0.757 ± 0.076
olfactory response index (Drosophila melanogaster [2]; [8]): 0.683 ± 0.17
olfactory response index (Drosophila melanogaster [2]; [9]): 0.645 ± 0.031
olfactory response index (Drosophila melanogaster [2]; [10]): 0.75 ± 0.058
olfactory response index (Drosophila melanogaster [2]; [11]): 0.839 ± 0.059
olfactory response index (Drosophila melanogaster [2]; [12]): 0.748 ± 0.087
olfactory response index (Drosophila melanogaster [2]; genotype (tubulin-GAL4 x UAS-RNAi line; control = progenitor): obp 58b): 0.753 ± 0.048
olfactory response index (Drosophila melanogaster [2]; [13]): 0.795 ± 0.051
olfactory response index (Drosophila melanogaster [2]; [14]): 0.863 ± 0.051
olfactory response index (Drosophila melanogaster [2]; [15]): 0.663 ± 0.16
olfactory response index (Drosophila melanogaster [2]; [16]): 0.797 ± 0.16
olfactory response index (Drosophila melanogaster [2]; [17]): 0.738 ± 0.11
olfactory response index (Drosophila melanogaster [2]; [18]): 0.379 ± 0.16
olfactory response index (Drosophila melanogaster [2]; [19]): 0.726 ± 0.091

Reference: the supplement of paper PMC3150612
